Screens (PubChem BioAssay)
Shown are actives, neighbours in structure and some others; about 3.4% of the full set was active somewhere.
TEAD-YAP block: TEAD-YAP interaction inhibition; HEK-TIYL cells, TEAD-Gal4/YAP UAS-luciferase luminescence; inhibition, % at 9.12 µM; 640,000 tested, 1.4% active; AID 1259422; in the data active = inhibition above about 32%;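 note: 0% = median of test compound wells and 100% = reference inhibitor wells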
GPR151 ag: activators of human GPR151; Q8TDV0; PathHunter beta-arrestin GPR151 cells, luminescence; activation, % at 11.2 µM; 650,000 tested, 1% active; AID 1508602; in the data active = activation above about 4.9%;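 note: 0% = median of compound wells and 100% = cells with positive control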
MITF primary: blocks human microphthalmia-associated transcription factor. O75030. AlphaScreen MITF homodimerization, bead proximity signal. inhibition, % at 2.6 µM. 650,000 tested, 0.91% active; in the data active = inhibition above about 50%;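 note: 0% = vehicle wells with protein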
FBW7 activator: human FBW7 E3 ligase activation, primary screen; normalized activity (activation), % at 26.1 µM; AID 1259310; AlphaScreen FBW7–phospho-cyclin E peptide binding, activator screen; 650,000 tested, 0.13% active; in the data active = normalized activity above about 1.9%;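 note: purified mutant Fbw7 with reduced substrate affinity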
Target sequence (Q969H0 whole entry, looked up): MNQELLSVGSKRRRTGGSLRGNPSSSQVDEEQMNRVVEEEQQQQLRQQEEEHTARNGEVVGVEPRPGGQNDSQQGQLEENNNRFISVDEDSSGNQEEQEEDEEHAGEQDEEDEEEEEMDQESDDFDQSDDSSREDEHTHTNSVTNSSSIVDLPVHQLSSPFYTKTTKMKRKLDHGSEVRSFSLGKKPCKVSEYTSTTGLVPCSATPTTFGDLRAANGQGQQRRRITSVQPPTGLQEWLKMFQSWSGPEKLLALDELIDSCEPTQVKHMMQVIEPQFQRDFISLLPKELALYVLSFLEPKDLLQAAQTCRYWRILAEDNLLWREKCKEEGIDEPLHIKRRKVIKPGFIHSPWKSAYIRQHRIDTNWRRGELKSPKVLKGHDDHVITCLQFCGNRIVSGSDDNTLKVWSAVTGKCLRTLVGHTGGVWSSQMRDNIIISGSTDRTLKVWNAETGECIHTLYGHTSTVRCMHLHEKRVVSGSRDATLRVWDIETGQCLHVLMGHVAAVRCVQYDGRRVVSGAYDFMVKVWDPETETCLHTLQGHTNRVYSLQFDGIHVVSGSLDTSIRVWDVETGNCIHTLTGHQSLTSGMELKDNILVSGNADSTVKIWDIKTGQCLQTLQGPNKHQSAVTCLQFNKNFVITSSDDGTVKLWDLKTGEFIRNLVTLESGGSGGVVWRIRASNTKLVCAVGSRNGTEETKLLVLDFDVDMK
MITF inh conf: human MITF inhibition, confirmation | inhibition, % at 2.6 µM | 4,700 tested, 16% active | AID 1259372 | shares compounds with MITF primary | AlphaScreen MITF homodimerization, biotin/His-MITF beads;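 active = inhibition above a cutoff derived from the DMSO control wells, cut at about 28% in these data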;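 note: 0% = MITF dimer wells with DMSO only; inhibitors lower the bead chemiluminescence by keeping MITF from dimerizing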
AS interf ctr: counter-screen: compounds optically interfering with AlphaScreen; shares compounds with MITF primary; LysRS AlphaScreen counterscreen, signal interference, triplicate; inhibition, % at 2.6 µM; 4,700 tested, 7.6% active; AID 1259376;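 active = inhibition above a cutoff derived from the DMSO control wells, cut at about 30% in these data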
* = called active by the depositor; · = no result shown.

SMILES	TEAD-YAP block	GPR151 ag	MITF primary	FBW7 activator	MITF inh conf	AS interf ctr
COCCNC(=S)N(C)c1ccc(O)cc1	-1.8	2.3	-7.4	-0.2	·	·
CCN1CCc2c(sc(NC(=S)NC(=O)/C=C/c3ccccc3)c2C(N)=O)C1	-2.5	-0.1	10.5	-0.3	·	·
NC(=O)CCC(NC(N)=O)C(=O)O (stereo not drawn)	7.4	0.1	15.6	0.4	·	·
O=C(CC1(O)C(=O)N(Cc2ccc(Cl)cc2)c2ccccc21)c1ccc([N+](=O)[O-])cc1 (stereo not drawn)	7.0	3.6	6.4	0.0	·	·
COc1ccc(CN2CCN(Cc3ccc(F)cc3)CC2)cc1OCc1ccccc1	-5.0	-0.1	79.2*	0.0	16.2	18.5
CC1(C)CC(=O)C=C(NNC(=O)c2ccc(O)cc2)C1	3.9	0.3	-16.0	0.0	·	·
O=C1/C(=C/c2ccc3c(c2)OCO3)SC(=S)N1Cc1ccco1	1.8	0.5	8.5	0.9	·	·
COc1ccc(N2C(=O)CN(CC(O)CO)CC2(C)C)cc1 (stereo not drawn)	-11.4	-0.3	-9.4	-0.1	·	·
CN(C(=S)NC(=O)C1(C)CC1(Cl)Cl)c1ccccc1 (stereo not drawn)	-3.0	-0.6	50.6*	0.0	-1.0	17.6
Cc1ccccc1C(=O)Nc1ccc(-c2ccc([N+](=O)[O-])cc2)cc1	-24.5	2.2	-3.2	0.1	·	·
NC(=O)c1oc2ccccc2c1NC(=O)c1sc2ccccc2c1Cl	4.8	0.1	57.7*	0.0	7.8	5.9
CCSc1nnc(N2C(=O)CC(c3ccc(F)cc3)C3=C2CC(C)(C)CC3=O)s1 (stereo not drawn)	-0.9	0.9	14.8	0.1	·	·
COc1ccccc1N1CCN(Cc2cc3c(cc2[N+](=O)[O-])OCO3)CC1	-3.0	1.6	-9.0	-0.1	·	·
CN(C)c1cccc(Nc2nc3ncnc(NCCCN4CCCC4=O)c3[nH]2)c1	-2.8	1.8	52.7*	-0.2	4.3	15.2
COC(=O)c1ccccc1OCCCOc1cccc2cccnc12	-36.9	0.2	67.9*	-0.1	4.3	16.8
C=CCc1cccc(/C=N\NC(=O)Cc2cccs2)c1O	1.4	-1.2	5.7	-0.2	·	·
CCCCC[C@H](O)/C=C/[C@@H]1[C@@H](C/C=C\CCCC(=O)NCCCCCNC(=O)CCCCC2SC[C@@H]3NC(=O)N[C@H]23)[C@@H](O)C[C@H]1O (stereo partly drawn)	·	-0.8	123.6*	·	123.3*	100.6*
COc1ccccc1-c1c(C)nn2c(NCc3cccs3)cc(C)nc12	-4.6	0.5	54.1*	-0.2	0.6	13.8
CC(NCC(O)CO)c1ccc(-n2ccnc2)cc1 (stereo not drawn)	-2.5	0.4	81.3*	-0.3	11.2	10.5
CC1CCN(Cc2ccc(-c3nnn(CC(=O)Nc4ccc(F)cc4)n3)cc2)CC1	-0.3	-0.1	87.9*	0.1	9.6	15.6
CN(C)c1cccc(C(=O)NNC(=O)CCCSc2nc3ccccc3s2)c1	2.3	-3.8	9.0	0.2	·	·
O=C(Nc1ccc(NC(=O)c2ccc(-c3ccc(Cl)cc3)o2)cc1)c1ccco1	-2.8	0.8	-1.5	0.0	·	·
O=C(Cc1cn(-c2ccc(NCCN3CCOCC3)nn2)c2ccccc12)NCCCN1CCCC1=O	-3.5	0.8	58.8*	0.1	5.4	2.1
COc1cc(CN2CCN(Cc3ccco3)CC2)cc(OC)c1O	4.5	0.1	76.4*	0.4	3.0	9.2
CC(C)OCCCNCc1cc2ccccc2nc1Cl	5.5	-0.6	56.1*	-0.1	11.9	7.0
SMILES	TEAD-YAP block	GPR151 ag	MITF primary	FBW7 activator	MITF inh conf	AS interf ctr
COc1cc(CN2CCN(Cc3cccc(C)c3)CC2)c([N+](=O)[O-])cc1OC	-0.2	-0.3	72.6*	-0.1	2.1	11.2
Cc1ccc(CS(=O)(=O)NC(=O)N(Cc2ccc(Cl)cc2)c2cnccn2)cc1	-0.9	1.6	-2.8	-0.1	·	·
COc1cc(CN2CCN(Cc3cccc(Cl)c3)CC2)c([N+](=O)[O-])cc1OC	-6.2	1.1	56.5*	-0.3	19.7	24.1
Cc1ccc(Cl)c(OCCCN2CCOCC2)c1	-13.3	0.1	54.5*	-0.1	13.1	14.2
Cc1cc(C)c(NS(=O)(=O)c2ccc3c4c2CC(=O)N4CC(C)S3)c(C)c1 (stereo not drawn)	4.2	0.0	-4.1	0.0	·	·
CN(Cc1cc(Cl)c(O)c2ncccc12)C1CCCCC1	70.2*	1.9	105.6*	-0.9	103.6*	100.6*
